Tests used:
[1] = biological target: Rho-associated protein kinase 1 (Homo sapiens) (UniProt Q13464); conditions: at 1 µM;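 note: reported values are mean percent inhibition of ROCK1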
[2] = biological target: Rho-associated protein kinase 2 (Homo sapiens) (UniProt O75116); conditions: at 0.1 µM
[3] = biological target: Rho-associated protein kinase 2 (Homo sapiens) (UniProt O75116); conditions: at 1 µM
[4] = biological target: Ribosomal protein S6 kinase alpha-1 (Homo sapiens) (UniProt Q15418); conditions: at 0.1 µM
[5] = biological target: Ribosomal protein S6 kinase alpha-1 (Homo sapiens) (UniProt Q15418); conditions: at 1 µM
[6] = biological target: Ribosomal protein S6 kinase alpha-3 (Homo sapiens) (UniProt P51812); conditions: at 0.1 µM
[7] = biological target: Ribosomal protein S6 kinase alpha-3 (Homo sapiens) (UniProt P51812); conditions: at 1 µM
[8] = biological target: Ribosomal protein S6 kinase alpha-2 (Homo sapiens) (UniProt Q15349); conditions: at 0.1 µM
[9] = biological target: Ribosomal protein S6 kinase alpha-2 (Homo sapiens) (UniProt Q15349); conditions: at 1 µM
[10] = biological target: Ribosomal protein S6 kinase alpha-6 (Homo sapiens) (UniProt Q9UK32); conditions: at 0.1 µM;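 note: reported value is the mean inhibition of RSK4, from the GSK PKIS kinase inhibitor screen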
Chain of Ribosomal protein S6 kinase alpha-6 (Homo sapiens) (Q9UK32 whole entry): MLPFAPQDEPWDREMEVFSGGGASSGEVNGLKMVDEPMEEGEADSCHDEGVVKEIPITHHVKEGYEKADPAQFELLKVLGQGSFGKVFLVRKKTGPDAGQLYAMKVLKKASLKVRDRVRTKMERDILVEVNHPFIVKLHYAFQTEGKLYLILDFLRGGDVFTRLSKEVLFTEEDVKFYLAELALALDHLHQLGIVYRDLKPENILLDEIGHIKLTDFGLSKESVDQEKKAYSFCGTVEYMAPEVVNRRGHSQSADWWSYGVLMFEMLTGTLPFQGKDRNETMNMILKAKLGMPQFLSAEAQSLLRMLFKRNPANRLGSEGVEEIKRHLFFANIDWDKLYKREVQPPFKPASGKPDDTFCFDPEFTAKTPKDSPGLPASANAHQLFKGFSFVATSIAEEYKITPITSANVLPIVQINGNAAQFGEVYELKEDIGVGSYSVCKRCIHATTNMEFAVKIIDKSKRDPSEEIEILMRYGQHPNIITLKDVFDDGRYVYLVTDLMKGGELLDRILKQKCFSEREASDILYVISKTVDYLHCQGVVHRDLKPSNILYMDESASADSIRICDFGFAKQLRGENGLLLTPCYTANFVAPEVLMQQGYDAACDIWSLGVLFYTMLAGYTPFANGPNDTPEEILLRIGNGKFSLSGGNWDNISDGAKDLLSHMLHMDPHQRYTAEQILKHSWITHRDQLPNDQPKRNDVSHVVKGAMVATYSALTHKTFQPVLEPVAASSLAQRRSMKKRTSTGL

Chain of Rho-associated protein kinase 1 (Homo sapiens) (Q13464 2-1354 limits assumed): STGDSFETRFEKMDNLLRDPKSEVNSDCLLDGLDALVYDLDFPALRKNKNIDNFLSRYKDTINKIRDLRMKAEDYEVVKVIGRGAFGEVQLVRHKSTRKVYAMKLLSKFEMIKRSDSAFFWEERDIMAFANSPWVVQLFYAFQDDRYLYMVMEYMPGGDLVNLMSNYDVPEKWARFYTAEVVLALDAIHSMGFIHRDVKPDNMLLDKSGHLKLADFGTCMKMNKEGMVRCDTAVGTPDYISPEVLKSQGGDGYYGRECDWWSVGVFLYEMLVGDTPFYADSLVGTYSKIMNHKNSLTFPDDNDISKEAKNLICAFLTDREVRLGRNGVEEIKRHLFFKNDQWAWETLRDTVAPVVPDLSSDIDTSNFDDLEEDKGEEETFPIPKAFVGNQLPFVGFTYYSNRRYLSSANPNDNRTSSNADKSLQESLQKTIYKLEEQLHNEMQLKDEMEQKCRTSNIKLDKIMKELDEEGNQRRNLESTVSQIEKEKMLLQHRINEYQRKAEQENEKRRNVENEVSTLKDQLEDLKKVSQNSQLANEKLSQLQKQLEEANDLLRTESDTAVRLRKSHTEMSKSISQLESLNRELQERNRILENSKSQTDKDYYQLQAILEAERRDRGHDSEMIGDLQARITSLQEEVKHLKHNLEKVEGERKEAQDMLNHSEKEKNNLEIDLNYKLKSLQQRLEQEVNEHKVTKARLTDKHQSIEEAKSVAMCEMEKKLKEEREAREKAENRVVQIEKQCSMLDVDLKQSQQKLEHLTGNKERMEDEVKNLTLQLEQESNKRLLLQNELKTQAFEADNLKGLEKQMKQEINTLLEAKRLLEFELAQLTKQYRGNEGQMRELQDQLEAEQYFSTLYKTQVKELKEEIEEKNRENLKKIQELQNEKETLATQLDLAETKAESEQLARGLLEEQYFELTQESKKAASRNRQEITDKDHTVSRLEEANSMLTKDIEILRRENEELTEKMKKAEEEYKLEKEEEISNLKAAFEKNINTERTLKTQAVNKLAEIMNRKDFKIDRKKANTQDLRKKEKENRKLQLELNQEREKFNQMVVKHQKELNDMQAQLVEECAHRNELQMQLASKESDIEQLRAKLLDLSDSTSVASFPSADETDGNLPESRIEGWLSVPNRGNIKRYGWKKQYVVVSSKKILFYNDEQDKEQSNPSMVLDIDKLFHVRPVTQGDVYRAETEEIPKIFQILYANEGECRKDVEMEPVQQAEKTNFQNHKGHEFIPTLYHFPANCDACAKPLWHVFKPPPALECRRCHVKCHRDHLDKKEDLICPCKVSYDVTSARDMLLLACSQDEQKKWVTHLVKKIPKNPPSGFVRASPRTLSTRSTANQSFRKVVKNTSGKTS
Chain of Ribosomal protein S6 kinase alpha-3 (Homo sapiens) (P51812 whole entry): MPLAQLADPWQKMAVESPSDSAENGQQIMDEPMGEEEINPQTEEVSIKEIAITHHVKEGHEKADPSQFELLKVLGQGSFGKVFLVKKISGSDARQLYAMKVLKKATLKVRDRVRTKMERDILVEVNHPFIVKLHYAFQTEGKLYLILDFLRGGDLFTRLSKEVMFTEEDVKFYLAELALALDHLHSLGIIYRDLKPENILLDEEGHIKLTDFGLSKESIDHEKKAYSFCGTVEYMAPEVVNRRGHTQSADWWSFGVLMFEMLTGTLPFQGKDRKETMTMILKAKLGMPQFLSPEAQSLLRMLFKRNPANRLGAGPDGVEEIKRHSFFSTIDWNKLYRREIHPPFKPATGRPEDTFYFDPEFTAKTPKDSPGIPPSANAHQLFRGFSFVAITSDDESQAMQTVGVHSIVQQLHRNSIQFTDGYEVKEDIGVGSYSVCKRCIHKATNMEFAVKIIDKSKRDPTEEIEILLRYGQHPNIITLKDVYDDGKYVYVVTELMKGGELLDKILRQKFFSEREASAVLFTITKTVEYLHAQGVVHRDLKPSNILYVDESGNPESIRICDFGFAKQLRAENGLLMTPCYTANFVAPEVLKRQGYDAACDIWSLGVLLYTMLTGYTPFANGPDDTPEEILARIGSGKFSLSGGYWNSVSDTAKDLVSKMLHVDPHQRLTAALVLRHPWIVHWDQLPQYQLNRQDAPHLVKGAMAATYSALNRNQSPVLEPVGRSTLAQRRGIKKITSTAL
Chain of Ribosomal protein S6 kinase alpha-1 (Homo sapiens) (Q15418 whole entry): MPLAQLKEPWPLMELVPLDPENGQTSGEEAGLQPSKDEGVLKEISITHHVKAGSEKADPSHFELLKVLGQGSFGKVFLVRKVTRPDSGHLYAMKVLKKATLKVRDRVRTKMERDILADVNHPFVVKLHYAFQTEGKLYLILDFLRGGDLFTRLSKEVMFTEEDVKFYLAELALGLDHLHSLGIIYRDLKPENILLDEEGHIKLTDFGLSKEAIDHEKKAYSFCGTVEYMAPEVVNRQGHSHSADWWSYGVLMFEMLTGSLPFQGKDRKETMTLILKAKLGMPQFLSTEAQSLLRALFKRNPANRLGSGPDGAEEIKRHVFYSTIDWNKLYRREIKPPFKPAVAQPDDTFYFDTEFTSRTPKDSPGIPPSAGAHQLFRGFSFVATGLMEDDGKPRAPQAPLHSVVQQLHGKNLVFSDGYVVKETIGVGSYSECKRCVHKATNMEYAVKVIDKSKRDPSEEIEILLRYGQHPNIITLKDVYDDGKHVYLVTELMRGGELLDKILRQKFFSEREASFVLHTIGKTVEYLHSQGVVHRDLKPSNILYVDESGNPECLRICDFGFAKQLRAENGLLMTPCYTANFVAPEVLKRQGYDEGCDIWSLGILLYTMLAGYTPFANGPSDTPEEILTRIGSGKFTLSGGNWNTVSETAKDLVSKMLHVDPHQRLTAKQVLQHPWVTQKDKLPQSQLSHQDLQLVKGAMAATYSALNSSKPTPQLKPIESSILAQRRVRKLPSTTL
Chain of Rho-associated protein kinase 2 (Homo sapiens) (O75116 whole entry, looked up): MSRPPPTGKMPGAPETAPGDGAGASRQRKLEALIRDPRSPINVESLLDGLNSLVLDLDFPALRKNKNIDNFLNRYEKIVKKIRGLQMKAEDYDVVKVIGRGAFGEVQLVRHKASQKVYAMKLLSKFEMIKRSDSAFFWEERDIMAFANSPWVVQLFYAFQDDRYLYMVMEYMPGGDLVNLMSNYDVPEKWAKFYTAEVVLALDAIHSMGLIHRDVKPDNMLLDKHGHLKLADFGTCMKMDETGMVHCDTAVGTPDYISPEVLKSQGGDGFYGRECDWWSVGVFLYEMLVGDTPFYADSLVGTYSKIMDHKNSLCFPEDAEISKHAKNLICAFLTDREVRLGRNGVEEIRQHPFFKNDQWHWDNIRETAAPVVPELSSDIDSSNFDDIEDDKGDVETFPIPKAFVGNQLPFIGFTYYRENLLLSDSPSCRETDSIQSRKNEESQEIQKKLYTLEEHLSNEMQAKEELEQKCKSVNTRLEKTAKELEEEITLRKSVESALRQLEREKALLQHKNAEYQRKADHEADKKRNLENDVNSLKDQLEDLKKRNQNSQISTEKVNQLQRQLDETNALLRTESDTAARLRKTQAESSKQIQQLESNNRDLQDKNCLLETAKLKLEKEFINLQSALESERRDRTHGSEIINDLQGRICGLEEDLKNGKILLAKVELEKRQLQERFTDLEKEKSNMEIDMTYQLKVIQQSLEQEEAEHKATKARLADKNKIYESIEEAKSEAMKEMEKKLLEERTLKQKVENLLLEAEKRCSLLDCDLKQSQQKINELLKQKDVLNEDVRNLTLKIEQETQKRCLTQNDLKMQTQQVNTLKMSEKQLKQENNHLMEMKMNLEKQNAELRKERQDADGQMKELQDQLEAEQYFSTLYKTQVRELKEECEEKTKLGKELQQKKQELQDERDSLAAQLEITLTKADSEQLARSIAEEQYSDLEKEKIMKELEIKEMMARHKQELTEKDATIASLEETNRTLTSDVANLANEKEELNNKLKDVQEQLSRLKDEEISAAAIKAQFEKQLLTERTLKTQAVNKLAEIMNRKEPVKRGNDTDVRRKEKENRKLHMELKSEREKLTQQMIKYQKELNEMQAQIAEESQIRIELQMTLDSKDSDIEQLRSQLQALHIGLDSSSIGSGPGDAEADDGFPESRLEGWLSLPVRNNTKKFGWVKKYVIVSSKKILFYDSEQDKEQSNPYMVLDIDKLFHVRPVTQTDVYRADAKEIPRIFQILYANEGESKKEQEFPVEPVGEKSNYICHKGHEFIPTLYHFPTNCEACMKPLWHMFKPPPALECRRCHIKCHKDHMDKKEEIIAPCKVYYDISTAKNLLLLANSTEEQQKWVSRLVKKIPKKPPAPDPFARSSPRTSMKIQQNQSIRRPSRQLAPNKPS

Fc1ccc(-c2c(-c3ccncc3)nc3n2CCS3)cc1
inhibition [1]: 13.8%
inhibition [2]: 11.2%
inhibition [3]: 16.1%
inhibition [4]: 3.39%
inhibition [5]: 6.17%
inhibition [6]: 3.04%
inhibition [7]: 6%
inhibition [8]: 2.43%
inhibition [9]: 3.27%
inhibition [10]: 1.3%

CN(C)CCOc1ccc(-c2cc(-c3ccc4c(c3)CCC4=NO)c(-c3ccncc3)o2)cc1
inhibition [1]: -1.5%
inhibition [2]: -2.12%
inhibition [3]: -0.39%
inhibition [4]: -0.55%
inhibition [5]: -1.02%
inhibition [6]: -0.48%
inhibition [7]: -0.08%
inhibition [8]: -0.08%
inhibition [9]: 0.83%
inhibition [10]: -0.45%

c1ccc(Oc2ccc(Nc3ncc(-c4ccccc4)o3)cc2)cc1
inhibition [1]: 4.29%
inhibition [2]: 4.32%
inhibition [3]: 4.11%
inhibition [4]: 1.98%
inhibition [5]: 3.12%
inhibition [6]: 0.81%
inhibition [7]: 1.91%
inhibition [8]: 0.83%
inhibition [9]: 1.55%
inhibition [10]: 0.67%

COc1ccc2cc(-c3c(-c4ccncc4)nc(-c4ccc(S(C)(=O)=O)cc4C)n3C)ccc2c1
inhibition [1]: 10.6%
inhibition [2]: 10.5%
inhibition [3]: 12.3%
inhibition [4]: 6.01%
inhibition [5]: 9.72%
inhibition [6]: 4.66%
inhibition [7]: 9.83%
inhibition [8]: 3.42%
inhibition [9]: 3.72%
inhibition [10]: 1.53%

COc1cc(C)c(N(C)C(=O)CN(C)C)cc1Nc1nc(Nc2cccc(F)c2C(N)=O)c2cc[nH]c2n1
inhibition [1]: 1.48%
inhibition [2]: 0.89%
inhibition [3]: -0.53%
inhibition [4]: 1.17%
inhibition [5]: 3.02%
inhibition [6]: 1.14%
inhibition [7]: 1.43%
inhibition [8]: 1.84%
inhibition [9]: 2.69%
inhibition [10]: 1.67%

CNC(=O)c1cncc(/C=C/c2c(C)cccc2C)c1
inhibition [1]: 0.33%
inhibition [2]: 1.01%
inhibition [3]: 1.34%
inhibition [4]: 1.16%
inhibition [5]: 0.45%
inhibition [6]: 0.6%
inhibition [7]: -0.28%
inhibition [8]: 1.22%
inhibition [9]: 0.63%
inhibition [10]: 0.47%

c1ccc(-c2n[nH]cc2-c2ccnc(-c3ccc(OCCN4CCOCC4)cc3)c2)nc1
inhibition [1]: 2.14%
inhibition [2]: -0.2%
inhibition [3]: -1.4%
inhibition [4]: 0.42%
inhibition [5]: -1.3%
inhibition [6]: 0.55%
inhibition [7]: 0.57%
inhibition [8]: -0.89%
inhibition [9]: -0.56%
inhibition [10]: -0.33%

COC(=O)Nc1nc2ccc(Sc3ccc(NC(=O)Nc4cc(C(F)(F)F)ccc4F)cc3)cc2[nH]1
inhibition [1]: -0.72%
inhibition [2]: 0.53%
inhibition [3]: -0.19%
inhibition [4]: -0.4%
inhibition [5]: 0.24%
inhibition [6]: -0.27%
inhibition [7]: -1.87%
inhibition [8]: 47.7%
inhibition [9]: 2.97%
inhibition [10]: 48.6%

Clc1ccc(CNc2nccc(-c3cnn4ncccc34)n2)cc1
inhibition [1]: 1.31%
inhibition [2]: 2.04%
inhibition [3]: 2.71%
inhibition [4]: 1.41%
inhibition [5]: 1.24%
inhibition [6]: 0.05%
inhibition [7]: 0.52%
inhibition [8]: 0.62%
inhibition [9]: 0.33%
inhibition [10]: 2.62%

COc1ccc2cc(-c3c(-c4ccncc4)nc(-c4ccc([S+](C)[O-])cc4C)n3C)ccc2c1 (stereo not given)
inhibition [1]: -0.59%
inhibition [2]: -0.57%
inhibition [3]: -0.64%
inhibition [4]: -0.66%
inhibition [5]: -1.48%
inhibition [6]: -0.38%
inhibition [7]: -0.28%
inhibition [8]: 0.02%
inhibition [9]: -0.67%
inhibition [10]: -0.13%

Fc1ccc(-c2ncn(C3CCNCC3)c2-c2ccnc(Oc3ccc(Oc4ccccc4)cc3)n2)cc1
inhibition [1]: 1.68%
inhibition [2]: 2.53%
inhibition [3]: 3.69%
inhibition [4]: 3.01%
inhibition [5]: 2.7%
inhibition [6]: 1.73%
inhibition [7]: 2.37%
inhibition [8]: 3.61%
inhibition [9]: 3.8%
inhibition [10]: 2.38%

COc1ccc2ncn(-c3cc(O[C@H](C)c4ccccc4Cl)c(C(N)=O)s3)c2c1
inhibition [1]: 2.68%
inhibition [2]: 1.42%
inhibition [3]: 2.59%
inhibition [4]: -0.02%
inhibition [5]: 0.44%
inhibition [6]: -1.13%
inhibition [7]: -0.23%
inhibition [8]: 1.47%
inhibition [9]: 1.88%
inhibition [10]: 0.03%

CCS(=O)(=O)c1ccc(OC)c(Nc2ncc(-c3ccccc3Cl)o2)c1
inhibition [1]: -0.3%
inhibition [2]: 1.15%
inhibition [3]: 2.53%
inhibition [4]: 1.95%
inhibition [5]: 5.76%
inhibition [6]: 0.57%
inhibition [7]: 4.01%
inhibition [8]: 0.2%
inhibition [9]: 4.26%
inhibition [10]: 2.01%

CCN(CC)Cc1ccc(Nc2nccc(-c3cnn4ncccc34)n2)cc1
inhibition [1]: 9.36%
inhibition [2]: 2.02%
inhibition [3]: 13.7%
inhibition [4]: 0.21%
inhibition [5]: 2.52%
inhibition [6]: -0.63%
inhibition [7]: 2.49%
inhibition [8]: 2.26%
inhibition [9]: 3.81%
inhibition [10]: 0.43%

COc1cc2ncn(-c3cc(OCCc4ccccc4)c(C(N)=O)s3)c2cc1OC
inhibition [1]: 0.3%
inhibition [2]: 0.94%
inhibition [3]: -1.5%
inhibition [4]: 0.33%
inhibition [5]: -0.89%
inhibition [6]: 0.83%
inhibition [7]: 0.32%
inhibition [8]: 1.71%
inhibition [9]: 1.86%
inhibition [10]: 1.48%

COc1cc(Nc2ncc3c(C)nc(-c4cccc(C(F)(F)F)c4)n3n2)cc(OC)c1OC
inhibition [1]: 2.39%
inhibition [2]: 2.6%
inhibition [3]: 8.14%
inhibition [4]: 5.19%
inhibition [5]: 26.7%
inhibition [6]: 5.91%
inhibition [7]: 31.8%
inhibition [8]: 7.09%
inhibition [9]: 37.1%
inhibition [10]: 5.57%

COc1cccc(/C=N/Nc2ncnc3c2cnn3-c2cccc(OC)c2)c1
inhibition [1]: 3.6%
inhibition [2]: 2.65%
inhibition [3]: 3.61%
inhibition [4]: 1.05%
inhibition [5]: 0.75%
inhibition [6]: 0.86%
inhibition [7]: 1.4%
inhibition [8]: 1.64%
inhibition [9]: 2.21%
inhibition [10]: 0.2%

CCc1ccc(Oc2nccc(-c3c(-c4ccc(F)cc4)ncn3C3CCNCC3)n2)cc1
inhibition [1]: 3.4%
inhibition [2]: 2.09%
inhibition [3]: 3.7%
inhibition [4]: 2.14%
inhibition [5]: 3.42%
inhibition [6]: 3.03%
inhibition [7]: 4.07%
inhibition [8]: 3.08%
inhibition [9]: 3.54%
inhibition [10]: 3.18%

O=C1Nc2ccccc2/C1=C/Nc1ccc(-n2cncn2)cc1
inhibition [1]: 1.71%
inhibition [2]: 3.63%
inhibition [3]: 7.17%
inhibition [4]: 2.06%
inhibition [5]: 10.9%
inhibition [6]: 2.37%
inhibition [7]: 8.64%
inhibition [8]: 3.38%
inhibition [9]: 14.2%
inhibition [10]: 3.31%

CN1CCN(CCCNc2nc3ccc(Oc4ccc(NC(=O)Nc5cc(C(F)(F)F)ccc5F)cc4)cc3[nH]2)CC1
inhibition [1]: 3.23%
inhibition [2]: 0.43%
inhibition [3]: 0.51%
inhibition [4]: 1.08%
inhibition [5]: -1.68%
inhibition [6]: 1.52%
inhibition [7]: -0.48%
inhibition [8]: 0.97%
inhibition [9]: 2.27%
inhibition [10]: 1.31%

COc1cc2ncn(-c3cc(OCc4cccs4)c(C(N)=O)s3)c2cc1OC
inhibition [1]: 2.63%
inhibition [2]: 3.91%
inhibition [3]: 11.3%
inhibition [4]: 4.14%
inhibition [5]: 12.6%
inhibition [6]: 3.71%
inhibition [7]: 11.8%
inhibition [8]: 2.98%
inhibition [9]: 9.31%
inhibition [10]: 1.53%

CN(C)CCCNc1nccc(-c2c(-c3ccc(F)cc3)nn3cc(C(F)(F)F)ccc23)n1
inhibition [1]: 1.8%
inhibition [2]: 1.71%
inhibition [3]: 3.88%
inhibition [4]: 2.04%
inhibition [5]: 4.02%
inhibition [6]: 0.68%
inhibition [7]: 2.23%
inhibition [8]: 1.91%
inhibition [9]: 3.08%
inhibition [10]: 0.86%

Fc1ccc(-c2ncn(CCCN3CCOCC3)c2-c2ccncc2)cc1
inhibition [1]: -0.82%
inhibition [2]: 0.06%
inhibition [3]: -4.4%
inhibition [4]: -1.49%
inhibition [5]: -3.25%
inhibition [6]: 0.33%
inhibition [7]: -0.73%
inhibition [8]: 0.61%
inhibition [9]: -0.22%
inhibition [10]: 0.43%

C[C@@H](Oc1cc(-n2cnc3ccc(OCC4CCN(C)CC4)cc32)sc1C(N)=O)c1ccccc1Cl
inhibition [1]: 7.23%
inhibition [2]: 3.44%
inhibition [3]: 9.54%
inhibition [4]: 3.39%
inhibition [5]: 16.8%
inhibition [6]: 4.17%
inhibition [7]: 22.5%
inhibition [8]: 5.72%
inhibition [9]: 22.4%
inhibition [10]: 8.06%

NC(=O)Cc1ccccc1Oc1nccc(-c2c(-c3ccc(F)cc3)ncn2C2CCNCC2)n1
inhibition [1]: 1.73%
inhibition [2]: -0.06%
inhibition [3]: 0.19%
inhibition [4]: 1.2%
inhibition [5]: 0.63%
inhibition [6]: 0.99%
inhibition [7]: 1.35%
inhibition [8]: 1.2%
inhibition [9]: 3.57%
inhibition [10]: 1.6%

CCS(=O)(=O)c1ccc(OC)c(Nc2ncc(-c3cccc(-c4ccccc4F)c3)o2)c1
inhibition [1]: 1.4%
inhibition [2]: 1.1%
inhibition [3]: 1%
inhibition [4]: 0.18%
inhibition [5]: 1.38%
inhibition [6]: 0.3%
inhibition [7]: 0.84%
inhibition [8]: 0.3%
inhibition [9]: 2.3%
inhibition [10]: -0.01%

O=C(Nc1n[nH]c2nc(-c3ccco3)ccc12)C1CC1
inhibition [1]: 3.74%
inhibition [2]: 1.89%
inhibition [3]: 3%
inhibition [4]: 0.92%
inhibition [5]: 0.86%
inhibition [6]: -0.05%
inhibition [7]: 0.78%
inhibition [8]: 0.54%
inhibition [9]: 1.46%
inhibition [10]: 0.59%

O=C(Nc1n[nH]c2cc(-c3ccccc3)ccc12)C1CC1
inhibition [1]: 1.05%
inhibition [2]: 2.59%
inhibition [3]: 0.78%
inhibition [4]: 0.84%
inhibition [5]: 1.81%
inhibition [6]: 1.2%
inhibition [7]: 0.07%
inhibition [8]: 3.06%
inhibition [9]: 3.36%
inhibition [10]: 3%

O=C(NCC1CC1)c1ccc(-c2cccc(C(=O)NC3CC3)c2)cc1
inhibition [1]: 2.85%
inhibition [2]: 2.43%
inhibition [3]: 1.11%
inhibition [4]: -0.06%
inhibition [5]: 0.15%
inhibition [6]: 0.89%
inhibition [7]: -1.16%
inhibition [8]: 0.67%
inhibition [9]: 0.58%
inhibition [10]: 0.55%

COc1cc(Nc2ncc3c(C)nc(-c4cccc(Oc5ccccc5)c4)n3n2)cc(OC)c1OC
inhibition [1]: 1.17%
inhibition [2]: 0.99%
inhibition [3]: -0.91%
inhibition [4]: 1.56%
inhibition [5]: 7.14%
inhibition [6]: 0.9%
inhibition [7]: 8.61%
inhibition [8]: 2.77%
inhibition [9]: 14.4%
inhibition [10]: 2.59%

NS(=O)(=O)c1ccc(Nc2cc(-c3ccc(O)c(F)c3)n[nH]2)cc1
inhibition [1]: 1.73%
inhibition [2]: -1.97%
inhibition [3]: 3.32%
inhibition [4]: 4.13%
inhibition [5]: 32.6%
inhibition [6]: 13.1%
inhibition [7]: 56.4%
inhibition [8]: 16.5%
inhibition [9]: 63.5%
inhibition [10]: 13.4%

O=C(Nc1n[nH]c2cc(-c3cc(F)ccc3F)ccc12)C1CC1
inhibition [1]: 2.49%
inhibition [2]: 1.39%
inhibition [3]: 2.28%
inhibition [4]: 0.64%
inhibition [5]: 0.86%
inhibition [6]: 0.31%
inhibition [7]: 1.63%
inhibition [8]: 1.04%
inhibition [9]: 3.43%
inhibition [10]: -0.13%

Cc1ccc(NC(=O)c2ccoc2)cc1-c1ccc(C(=O)NCC2CC2)cc1
inhibition [1]: -0.4%
inhibition [2]: 0.78%
inhibition [3]: -1.14%
inhibition [4]: 1.06%
inhibition [5]: 0.4%
inhibition [6]: -0.62%
inhibition [7]: 0.11%
inhibition [8]: 2%
inhibition [9]: 1.72%
inhibition [10]: -0.1%

C[C@@H](Oc1cc(-n2cnc3ccc(OC4CCN(C)CC4)cc32)sc1C(N)=O)c1ccccc1Cl
inhibition [1]: 5.39%
inhibition [2]: 1.57%
inhibition [3]: 5.08%
inhibition [4]: 2.3%
inhibition [5]: 12.4%
inhibition [6]: 3.29%
inhibition [7]: 21.8%
inhibition [8]: 4.54%
inhibition [9]: 20.2%
inhibition [10]: 7.23%
